SNCA viab count = counter-screen for SNCA expression inhibitors: cell viability | HEK-293-SNCA-luc viability, GF-AFC fluorescence, 24 h | Potency, µM (doses to about 57.1 µM), hits mostly cytotoxic | actives 0.12% (n = 150,000) | AID 1671193; also: nearly all actives have a fitted effect of over 30% in size
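Cytotoxicity counterscreen: after 24 h compound treatment of genome-edited SNCA-luciferase HEK-293 cells, live-cell protease substrate GF-AFC read by fluorescence after 30 min; activity scaled between DMSO (0%) and medium-only (-100%), curves Hill-fitted.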
FLuc inh = Photinus pyralis luciferase inhibition; purified P. pyralis luciferase, luminescence, biochemical; Potency, µM (titrated, usually from 115 µM), most hits filed as inhibitors; actives 2.5% (n = 76,000); AID 1347043; also: nearly all actives have a fitted effect of over 65% in size
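Inhibitors were tested against purified firefly luciferase in a biochemical, low-substrate format (both substrates at 10uM) and luminescence measured with a CCD imager.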
hNpr1 antagonist = antagonists of human natriuretic peptide receptor Npr1. P16066. HEK293 hNpr1 GloSensor cGMP, ANP-stimulated luminescence. Potency, µM (highest dose often 46.3 µM), actives largely listed as inhibitors. actives 1.6% (n = 76,000). AID 1347048; calls by dose curve; also: nearly all actives have a fitted effect of over 60% in size
Target sequence (P16066 whole entry, looked up): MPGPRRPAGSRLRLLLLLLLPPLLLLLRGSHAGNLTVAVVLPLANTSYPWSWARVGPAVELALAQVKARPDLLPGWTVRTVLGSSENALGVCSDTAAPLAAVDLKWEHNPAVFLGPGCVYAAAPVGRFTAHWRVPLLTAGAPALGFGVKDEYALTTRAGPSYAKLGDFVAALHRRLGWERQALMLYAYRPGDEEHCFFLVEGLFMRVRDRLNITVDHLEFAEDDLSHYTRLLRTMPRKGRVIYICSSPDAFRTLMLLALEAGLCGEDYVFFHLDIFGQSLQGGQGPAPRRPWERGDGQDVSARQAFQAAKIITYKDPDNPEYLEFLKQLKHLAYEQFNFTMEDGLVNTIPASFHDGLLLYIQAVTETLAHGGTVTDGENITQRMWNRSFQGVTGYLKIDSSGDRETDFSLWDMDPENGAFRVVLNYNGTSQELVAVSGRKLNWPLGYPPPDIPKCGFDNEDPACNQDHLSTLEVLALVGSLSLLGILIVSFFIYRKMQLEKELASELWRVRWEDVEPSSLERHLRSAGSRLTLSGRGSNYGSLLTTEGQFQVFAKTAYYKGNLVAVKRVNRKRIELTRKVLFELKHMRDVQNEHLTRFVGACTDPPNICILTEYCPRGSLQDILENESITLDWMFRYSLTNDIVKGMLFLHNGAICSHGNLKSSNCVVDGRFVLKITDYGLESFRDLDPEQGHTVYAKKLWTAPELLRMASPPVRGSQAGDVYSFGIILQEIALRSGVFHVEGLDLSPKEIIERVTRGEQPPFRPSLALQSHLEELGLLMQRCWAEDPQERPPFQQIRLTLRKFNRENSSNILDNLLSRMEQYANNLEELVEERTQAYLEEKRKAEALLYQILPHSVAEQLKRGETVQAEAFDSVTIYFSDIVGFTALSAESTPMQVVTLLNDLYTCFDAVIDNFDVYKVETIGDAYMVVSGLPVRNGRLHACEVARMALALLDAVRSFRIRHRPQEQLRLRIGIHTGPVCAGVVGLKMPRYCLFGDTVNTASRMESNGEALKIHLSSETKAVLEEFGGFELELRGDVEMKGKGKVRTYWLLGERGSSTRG
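Compound pre-incubated 30 min at room temperature on GloSensor-loaded HEK293 cells stably carrying hNpr1 and the pGS-40F cGMP biosensor. Stimulation uses hNppA at 0.1 nM final; luminescence is taken at baseline and 20 min post-agonist.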
NIH3T3 tox = NIH 3T3 cell cytotoxicity; NIH 3T3 viability, CellTiter-Glo ATP luminescence, 48-72 h; Potency, µM (top dose mostly 96.7 µM), actives largely listed as inhibitors; actives 4.3% (n = 94,000); AID 1345082; also: nearly all actives have a fitted effect of over 55% in size
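Mouse fibroblast NIH 3T3 cells, 400 per well, received compound via pintool and were incubated for 48 or 72 hr prior to CellTiter-Glo ATP luminescence measurement.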
SNCA expr inh = reduces expression of the alpha-synuclein gene | HEK-293 SNCA-luciferase knock-in, luminescence, 24 h | Potency, µM (series often up to 57.2 µM), most hits filed as inhibitors | actives 0.17% (n = 140,000) | AID 1671194; also: nearly all actives have a fitted effect of over 45% in size
HEK cytotox = kills HEK 293 cells. HEK 293 viability, ATP luminescence (CellTiter-Glo), 48-72 h. Potency, µM (series often up to 115 µM), hits mostly inhibitors. actives 6.6% (n = 94,000). AID 1345083; also: nearly all actives have a fitted effect of over 60% in size
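CellTiter-Glo luminescence (cellular ATP) was read after 48 or 72 hr of compound exposure at 37 degree Celsius. Cells were HEK 293 plated at 250 cells/well.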
Hits are given with their value; . = inactive; ? = inconclusive; / = no result shown; ! = repeats disagree; [ ] = another dose, or the depositor's remark. An excerpt weighted towards active compounds, which were near 7.4% of everything screened. Unless noted, calls follow the shape of the dose curve; as a rule, active = well fitted curve in the direction sought with a large enough effect; inconclusive = small, poorly fitted or top-dose-only effect, or another doubt; inactive = no such curve, though single readings can be large; an effect the other way counts as inactive or inconclusive.

SMILES	SNCA viab count	FLuc inh	hNpr1 antagonist	NIH3T3 tox	SNCA expr inh	HEK cytotox
O=C(c1cnc2n[nH]c(-c3ccccc3)c2n1)N1CCN(c2ccccn2)CC1	.	.	.	?	?	70.8µM
COCCN1CCN(Cc2ccc(-c3n[nH]c4c3C(=O)c3c(NC(=O)NN5CCOCC5)cccc3-4)cc2)CC1	0.15µM	/	/	/	/	/
COc1cc(OC)cc(C(=O)N2CCN(c3cc(-c4cccs4)[nH]n3)CC2)c1	.	.	.	?	.	?
C=CCNC(=O)CCc1c(C)nn(-c2ccc(F)cc2)c1Oc1ccc(F)cc1F	.	.	.	?	.	35.5µM
COc1ccc(Nc2ccnc(N3CCN(C(=O)Nc4ccccc4)CC3)n2)cc1	.	/	/	?	.	25µM
Cc1ccccc1CC(=O)N1CCCN(c2cc(-c3ccc(Cl)cc3)[nH]n2)CC1	.	.	.	?	.	?
C[C@@]12CO[C@@H](Cc3ccccc3)O[C@@H]1CC[C@]1(C)C2CC[C@@H](O)[C@H]1CC(=O)NCc1cc(F)cc(F)c1 (stereo not given in full)	.	.	.	40µM	?	40µM
C[S+](=O)([O-])CCn1ncc2cc(OCc3cccc(-c4ccccc4F)c3)ccc21	.	16µM	?	?	.	50µM
CC1(C)CC[C@]2(C(=O)O[C@@H]3O[C@H](CO[C@@H]4O[C@H](CO)[C@@H](O)[C@H](O)[C@H]4O)[C@@H](O)[C@H](O[C@@H]4O[C@H](CO)[C@@H](O)[C@H](O)[C@H]4O)[C@H]3O)CC[C@]3(C)C(=CCC4[C@@]5(C)CC[C@H](O[C@@H]6OC[C@@H](O)[C@H](O)[C@H]6O)[C@@](C)(C(=O)O)C5CC[C@]43C)[C@@H]2C1 (stereo not given in full)	.[12.5 µM]	/	/	/	/	/
CCC(=O)NC1CCCN(c2ccnc3ccnn23)C1 (stereo not given)	.	/	/	.	.	.
C=C1CC2C3(C)C(OC(C)=O)CC(=O)OC(C)(C)C3C(O)C(OC(C)=O)C2(C)C2C(=O)OC(C)C(=O)C12C (stereo not given)	.	/	/	/	/	/
Cc1nc(-c2ccccc2)n(Cc2ccc(F)cc2F)c(=O)c1CCO	.	.	.	?	.	?
Cn1cc(CN2CCOC[C@H]2c2ncc(-c3ccc(F)cc3F)[nH]2)c2ccccc21	.	.	.	50µM	.	50µM
COc1ccc2oc(-c3ccc(C)c(NC(=O)Cc4ccc(Cl)cc4)c3)nc2c1	.	/	/	/	.	/
CCCN(C)c1nccnc1OC1CCN(C(=O)C2CC2)C1 (stereo not given)	.	40µM	.	?	.	.
Oc1ccc(-c2nc(C3CC3)nc3c2CN(Cc2ccc(OC(F)(F)F)cc2)CC3)cc1	.	.	.	?	.	?
Cc1ccc(S(=O)(=O)N(C)CC2CCOC2)cc1C (stereo not given)	.	.	.	.	.	.
COc1ccc(-c2noc(-c3ncn4c3COC(c3ccc(F)cc3)C4)n2)cc1OC (stereo not given)	.	.	.	28.2µM	.	?
CN1C(=O)[C@@H]2C[C@@H](CN2C2CCC2)Oc2ccccc21	.	.	.	50µM	.	89µM
O=C1c2c(nc(CNc3ccccc3Cl)n2Cc2ccccc2)NCCN1CC1CC1	.	.	.	89µM	?	100µM
Cc1ccc(CN2CCOC[C@H]2c2ncc(C(C)(C)C)[nH]2)cc1	.	.	.	100µM	.	112µM
COc1ccc(C(=O)N2CC[C@H]3C(=O)NCCCCCCN(Cc4ccncc4)[C@@H]3C2)c(OC)n1	.	.	.	.	.	.
Cn1ccc(NC(=O)C2(C)CCc3cnc(Nc4ccccc4)nc32)n1 (stereo not given)	.	.	.	?	.	100µM
O=C(NCCc1ccccc1)c1cc2n(n1)CC(c1ccc3c(c1)OCO3)OC2 (stereo not given)	.	.	?	?	.	?
c1ccc(-c2noc(-c3cncnc3N3CCSCC3)n2)cc1	.	?	.	.	?	45µM
SMILES	SNCA viab count	FLuc inh	hNpr1 antagonist	NIH3T3 tox	SNCA expr inh	HEK cytotox
O=C(CCc1cccnc1)N1CC(COc2ccccc2)C2(C1)CN(c1ccccc1)C2 (stereo not given)	.	.	.	?	.	89.1µM
O[C@@H]1C[C@@H](c2nc(-c3ccncc3)no2)N(Cc2ccc(F)cc2)C1	.	.	.	.	.	.
COc1ccc(CN2CCC3(CN[S+](=O)([O-])c4ccccc4N3)C2)cc1 (stereo not given)	.	.	.	.	?	.
O=c1n(-c2ccc(C(F)(F)F)cc2)nc2n1CCN(Cc1cccnc1)C2	.	/	/	?	.	?
F[C@@H]1CN(CC2CC2)C[C@@H]1OCc1nc2ccccc2o1	.	35.5µM	.	.	.	.
O=C(CCc1nc2ccccc2[nH]1)N1CCCC(Cc2noc(-c3ccccc3)n2)C1 (stereo not given)	.	.	?	?	.	22µM
Cc1ccccc1CN1CCc2nc(C(=O)Nc3ccccc3)oc2CC1	.	?	10µM	?	.	40µM
CCOc1ccc(C(=O)NC2CCN(c3cc(-c4ccc(Cl)cc4)[nH]n3)C2)cc1 (stereo not given)	.	.	.	?	.	?
COCC1CN(C2CCC2)CC12CCN(C(=O)Cc1cccc(F)c1)CC2 (stereo not given)	.	.	.	?	.	50.1µM
O=C(Cc1ccccc1)N1CC(Oc2ccc(-c3nc(-c4ccccc4)no3)cc2)C1	.	?	?	.	.	?
COCC(=O)NC1CCN(c2ccnc3ccnn23)C1 (stereo not given)	.	/	/	.	.	.
COc1ccccc1N1CCN(C(=O)C[C@@H]2C[C@@H](C(C)C)[C@H](CC#N)C=C2C)CC1	.	.	.	?	.	35µM
O=C(NCCc1ccc(Cl)cc1)C1CCc2nnc(C3CCN(C(=O)c4ccc(Cl)cc4Cl)CC3)n21 (stereo not given)	.	/	/	?	.	.
Cc1ccc(Nc2ccnc(N3CCC(NC(=O)c4ccc(C(F)(F)F)cc4)CC3)n2)cc1	?	/	/	13µM	25µM	?
CC(=O)N1CCN(Cc2ccc([C@H](C)Nc3nccc(N4C(=O)OC[C@@H]4C(C)C)n3)cc2)CC1	.	/	/	/	/	/
C#CCNC(=O)c1nc(-c2ccccc2)c2ccccn12	.	.	.	?	.	?
O=C(NCc1cccc(F)c1)N1CCc2nc3cc(-c4ccccc4)[nH]n3c(=O)c2C1	.	?	.	?	?	?
CC(O)c1cc2n(n1)CCN(Cc1cc(=O)n3nc(C4CC4)sc3n1)C2 (stereo not given)	.	.	.	.	.	.
Cc1cccc(-n2nc(C)c(CCC(=O)N(C)C(C)C)c2Oc2ccccc2)c1	.	.	.	15.8µM	.	39.8µM
CC[C@H]1CN2CCc3cc(OC)c(OC)cc3[C@H]2C[C@@H]1C[C@@H]1NCCc2cc(OC)c(OC)cc21	?	/	/	/	0.607µM	/
Cc1ccc(-c2cn3cc(C(=O)NCc4ccccn4)nc3s2)cc1	.	/	/	?	.	79µM
O=[S+]1([O-])CCN(Cc2ccc(-c3cnc4c(OCc5ccccc5)nccn34)cc2)CC1	.	?	11.2µM	22.4µM	.	35.5µM
COc1ccccc1OCCC1CCN(C(=O)NCC(C)C)C1 (stereo not given)	.	.	.	.	.	.
Cc1ccc(Cl)cc1NC(=O)Nc1cccc(-c2ccc(N3CCOCC3)nn2)c1	.	1µM	.	.	.	?
